High-throughput results (PubChem)
Tau fluor counter: counter-screen for tau fibril formation inhibitors; tau K18 P301L Alexa594 fluorescence, heparin fibrillization; Potency, µM (top dose mostly 57.7 µM), for the others: top-dose activity change, negative = decrease; 0.93% of 280,000 active; AID 1463; also: nearly all actives have a fitted effect of over 55% in size
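Human tau K18 P301L (15 uM unlabeled, 0.24 uM Alexa 594-labeled) in 100 mM sodium acetate pH 7 with 20 uM heparin, 6 hr at 37 C. ThT 30 uM added, 1 hr ambient; Alexa 594 FP and total fluorescence read at 555/632 nm.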
Gal4-VP16 FLuc: Gal4-VP16 reporter inhibition counter-screen | 3.5% of 310,000 active | Drosophila S2 Gal4-VP16 UAS-luciferase, luminescence, 20 h | Potency, µM (highest dose often 53.6 µM), without a hit: at the highest dose activity, negative = inhibition, actives largely listed as inhibitors | AID 2546;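 also: Gal4-VP16 expression switched on by copper sulfate through the metallothionein promoter; nearly all actives have a fitted effect of over 50% in size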
Tau fibril FP: tau fibrillization inhibition (FP) | AID 1468 | K18 P301L tau heparin fibrillization, Alexa594 FP, 6 h | P10636 | 0.39% of 280,000 active | Potency, µM (titrated, usually from 57.7 µM), for inactives: at the highest dose activity, negative = inhibition, usual class: inhibitors; also: nearly all actives have a fitted effect of over 55% in size
Target sequence (P10636 561-689 P618L limits assumed): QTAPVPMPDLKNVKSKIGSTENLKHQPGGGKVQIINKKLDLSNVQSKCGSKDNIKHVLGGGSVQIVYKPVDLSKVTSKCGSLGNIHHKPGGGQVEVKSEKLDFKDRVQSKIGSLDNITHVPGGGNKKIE
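Compound effects on tau fibrillization are measured by Alexa 594 fluorescence polarization (ex 555, em 632 nm). K18 P301L tau is used at 15 uM with 0.24 uM labeled tracer, and 20 uM heparin induces aggregation over 6 hr at 37 C.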
RORg inh: inhibitors of mouse ROR gamma transcriptional activity | 5.4% of 310,000 active | P51450 | Potency, µM (series often up to 53.6 µM), inactives show at the highest dose activity change, negative = inhibition, hits mostly inhibitors | Drosophila S2 Gal4-RORgamma UAS-luciferase reporter, 20 h; also: nearly all actives have a fitted effect of over 60% in size
Target sequence (P51450 whole entry, looked up, the tested form may be a part): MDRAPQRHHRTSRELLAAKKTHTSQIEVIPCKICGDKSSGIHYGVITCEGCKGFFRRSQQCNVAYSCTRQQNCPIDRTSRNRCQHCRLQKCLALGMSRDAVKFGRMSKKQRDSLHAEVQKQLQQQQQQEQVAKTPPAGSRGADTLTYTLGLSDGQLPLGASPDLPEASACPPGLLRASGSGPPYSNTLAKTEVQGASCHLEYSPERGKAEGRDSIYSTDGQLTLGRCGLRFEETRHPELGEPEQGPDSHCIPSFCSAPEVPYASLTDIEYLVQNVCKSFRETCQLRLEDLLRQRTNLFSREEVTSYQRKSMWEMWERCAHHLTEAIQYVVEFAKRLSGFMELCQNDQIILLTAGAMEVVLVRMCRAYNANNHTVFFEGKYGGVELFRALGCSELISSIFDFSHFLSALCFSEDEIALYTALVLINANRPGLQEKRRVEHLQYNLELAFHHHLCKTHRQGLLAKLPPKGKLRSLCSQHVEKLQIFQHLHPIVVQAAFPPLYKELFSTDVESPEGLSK
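Using a luciferase readout, inhibitors were identified by reduced reporter activity in Drosophila cells coexpressing a copper-inducible Gal4–ROR gamma fusion and UAS-driven Photinus luciferase, incubated 20 hr after 700 uM copper sulfate.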
Tau ThT inhib: inhibitors of human tau fibril formation, thioflavin T binding; recombinant tau K18 P301L, heparin-induced fibrillization, ThT fluorescence; P10636; 2.1% of 270,000 active; Potency, µM (titrated, usually from 57.4 µM), for the others: at the highest dose activity, negative = inhibition, usual class: inhibitors; AID 1460; also: nearly all actives have a fitted effect of over 55% in size
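Fibril formation assay: tau K18 P301L at 15 uM with trace Alexa 594 label, heparin inducer 20 uM, pH 7 sodium acetate buffer, 37 C for 6 hr; endpoint ThT signal.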
Active calls of the source: *; [ ] = remark or other dose. This is a sample that favours compounds with a hit; in the whole collection about 7.3% have one here. Calls follow the shape of the dose curve; as a rule, active = well fitted curve in the direction sought with a large enough effect; inconclusive = small, poorly fitted or top-dose-only effect, or another doubt; inactive = no such curve, though single readings can be large; an effect the other way counts as inactive or inconclusive. % is scaled to controls: 0 for no effect and ±100 for the full control effect; potency is read from the fitted curve at half-maximal effect.

`CCOc1ccccc1NC(=O)C1CCCN(c2ncnc3onc(-c4ccc(F)cc4)c23)C1` (configuration not stated) gave Tau fluor counter -11%, Tau fibril FP -1% and Tau ThT inhib -4%.
CC(/C=C1\SC(=S)N(CCCC(=O)Nc2ccc(C(=O)O)c(O)c2)C1=O)=C\c1ccccc1 was read as Tau fluor counter inconclusive, Gal4-VP16 FLuc -25%, Tau fibril FP -9%, RORg inh -27% and Tau ThT inhib 5µM*.
For COc1ccc(-n2c(COc3ccccc3)n[nH]c2=S)cc1 the results were Gal4-VP16 FLuc -11% and RORg inh 7.1µM*.
Screening CC1=C(C(=O)OCc2ccc(C)cc2)C(c2cccc(F)c2F)CC(=O)N1 (configuration not stated) returned Tau fluor counter -27%, Tau fibril FP -12% and Tau ThT inhib -11%.
Screening O=S1(=O)CCC(NC(=S)NC2CCS(=O)(=O)C2)C1 (configuration not stated) returned Tau fluor counter 4%, Gal4-VP16 FLuc inconclusive, Tau fibril FP 1%, RORg inh 22%[10 µM] and Tau ThT inhib 6%.
`Cc1c2c(nc3ccccc13)CCC(C(C)(C)C)C2` (configuration not stated) gave Tau fluor counter -9%, Gal4-VP16 FLuc inconclusive, Tau fibril FP 3%, RORg inh 4µM* and Tau ThT inhib inconclusive.
`O=C(Nc1nccs1)c1cc(-c2ccccc2)nn1-c1ccccc1` gave Tau fluor counter 7%, Gal4-VP16 FLuc inconclusive, Tau fibril FP 8%, RORg inh inconclusive and Tau ThT inhib 9%.
CCN1CCN(C(=O)c2ccc3c(c2)N(Cc2c(F)cccc2Cl)C(=O)c2ccccc2S3)CC1 was read as Tau fluor counter -8%, Tau fibril FP 3% and Tau ThT inhib -7%.
`S=C(NC1CCCC1)N1CCN(c2cccc(Cl)c2)CC1` gave Tau fluor counter inconclusive, Gal4-VP16 FLuc -25%, Tau fibril FP 10%, RORg inh 11µM* and Tau ThT inhib inconclusive.
Cc1[nH]c(C)c(C(=O)/C=C/c2ccc([N+](=O)[O-])cc2)c1C was read as Gal4-VP16 FLuc inconclusive and RORg inh 1.1µM*.
Screening COc1ccc(-c2[nH]ncc2CN2CCCC(C(=O)c3cccc(OC)c3)C2)cc1 (configuration not stated) returned Tau fluor counter -11%, Gal4-VP16 FLuc -10%, Tau fibril FP 4%, RORg inh 0% and Tau ThT inhib -6%.
For COCCN(C(=S)Nc1ccc(C)cc1C)C(C)c1cccs1 (configuration not stated) the results were Tau fluor counter -12%, Gal4-VP16 FLuc inconclusive, Tau fibril FP 0%, RORg inh inconclusive and Tau ThT inhib -4%.
Cc1ccc(C)c(CSc2nc(-c3ccccc3F)nc3c2Cc2c(CO)cnc(C)c2O3)c1 was read as Tau fluor counter -8%, Tau fibril FP -3% and Tau ThT inhib -4%.
Cc1cc(Cl)ccc1OCC(=O)Nc1ccccc1N1CCOCC1 was read as Tau fluor counter -15%, Gal4-VP16 FLuc -9%, Tau fibril FP -7%, RORg inh inconclusive and Tau ThT inhib inconclusive.
Screening COc1ccc(-c2oc(NC(=O)CSc3ncn[nH]3)c(C#N)c2-c2ccc(OC)cc2)cc1 returned Tau fluor counter 14µM*[quencher], Gal4-VP16 FLuc 5%, Tau fibril FP 0%, RORg inh 36% and Tau ThT inhib inconclusive.
Screening CC(=O)N1CCCC(C(=O)c2ccc3c4c(cccc24)CC3)C1 (configuration not stated) returned Tau fluor counter 7%, Gal4-VP16 FLuc -9%, Tau fibril FP inconclusive, RORg inh 7% and Tau ThT inhib -2%.
Screening Cc1oc(=O)c(NC(=O)c2cccc(Cl)c2)cc1C(=O)c1ccccc1 returned Tau fluor counter -11%, Gal4-VP16 FLuc 5µM*, Tau fibril FP inconclusive, RORg inh 4.5µM* and Tau ThT inhib inconclusive.
O=C(O)c1cc(N(Cc2ccccc2O)Cc2cc(O)ccc2O)ccc1O was read as Tau fluor counter inconclusive, Gal4-VP16 FLuc -15%, Tau fibril FP -6%, RORg inh 28% and Tau ThT inhib 18µM*.
For CCc1ccccc1NC(=S)NN the results were Tau fluor counter -13%, Gal4-VP16 FLuc inconclusive, Tau fibril FP -13%, RORg inh 11µM* and Tau ThT inhib inconclusive.
Screening O=C(N/N=C/c1ccc(N2CCOCC2)c([N+](=O)[O-])c1)c1ccc(F)cc1 returned Tau fluor counter -29%, Gal4-VP16 FLuc 3%, Tau fibril FP 9%, RORg inh -7% and Tau ThT inhib 11µM*.
Screening COc1ccc(CCNC(=O)c2cccc(Nc3nc4ccccc4nc3-n3nc(C)cc3C)c2)cc1OC returned Tau fluor counter inconclusive, Tau fibril FP -12% and Tau ThT inhib 1%.
COC(=O)N1CCC[C@@]2(CCN(Cc3cc(C(F)(F)F)cc(C(F)(F)F)c3)C2)C1 was read as Gal4-VP16 FLuc -7% and RORg inh 13%.
Screening Cc1cc(C)cc(Nc2c3c(nc4ncnn24)CCC3)c1 returned Tau fluor counter -12%, Gal4-VP16 FLuc 13µM*, Tau fibril FP -10%, RORg inh inconclusive and Tau ThT inhib -3%.
COc1cc(SC)ccc1C(=O)NCCOc1c(C)cc(C)cc1C was read as Tau fluor counter -20%, Gal4-VP16 FLuc -5%, Tau fibril FP -6%, RORg inh 19% and Tau ThT inhib 16µM*.
Cc1nn(-c2ccccc2)c2sc(C(=O)NC3CCCCC3)cc12 was read as Tau fluor counter -25%, Gal4-VP16 FLuc 0%, Tau fibril FP -18%, RORg inh 18% and Tau ThT inhib -12%.
`O=S(=O)(c1ccc(F)cc1)N1CN(Cc2ccco2)c2nc3ccccc3nc21` gave Tau fluor counter inconclusive, Gal4-VP16 FLuc -7%, Tau fibril FP inconclusive, RORg inh inconclusive and Tau ThT inhib 32µM*.
Screening CC(=O)c1c(C)[nH]c(C(=O)COC(=O)CCCOc2ccccc2)c1C returned Tau fluor counter -4%, Gal4-VP16 FLuc 3%, Tau fibril FP 5%, RORg inh 14% and Tau ThT inhib -14%.
For COc1cc(C(=O)OCC(=O)Nc2ccc(C)cc2)cc(OC)c1OC the results were Gal4-VP16 FLuc 1% and RORg inh 15%.
O=S(=O)(c1ccc(NC(=S)N/N=C/c2cccc(Oc3ccccc3)c2)cc1)N1CCOCC1 was read as Tau fluor counter -25%, Gal4-VP16 FLuc -7%, Tau fibril FP -7%, RORg inh 0.89µM* and Tau ThT inhib -3%.
`COC(=O)c1ccc(NC(=O)NC(C)c2c(-n3cccc3)sc(C)c2C)cc1` (configuration not stated) gave Tau fluor counter inconclusive, Tau fibril FP 18µM* and Tau ThT inhib -2%.
Cc1nc(-c2ccccn2)nc(SCC(=O)c2ccc(F)cc2)c1Cl was read as Tau fluor counter 10%[0.0958 µM], Gal4-VP16 FLuc inconclusive, Tau fibril FP 1%[0.0958 µM] and RORg inh 3.5µM*.
